The panel holds about 83,000 compounds, 20% with a hit somewhere; the sample as a whole holds those more often.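 How to read the values: 0–100, growth inhibition (40 = 60% inhibited); 0, no net growth; -100 to 0, cell death (-40 = 40% of starting cells died; -100 = all dead).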 Values without a mark were called inactive. Activity calls are given as the source filed them. How the source made its calls: active means growth percent below 10; inactive means the rest.

The record followed here is PubChem BioAssay (NCI).

Some test systems named below: HCT-15 colon; HT29 colon; SNB-75 CNS; SNB-19 CNS; U251 CNS; PC-3 prostate; SK-MEL-5 melanoma; UACC-62 melanoma; LOX IMVI melanoma; SK-MEL-28 melanoma; SK-MEL-2 melanoma; EKVX NSCLC; SN12C renal; UO-31 renal; TK-10 renal; ACHN renal; A498 renal; CCRF-CEM leukemia; MOLT-4 leukemia; SR leukemia.
What all share (experiment): NCI-60 one-dose screen, 48 h (100 = growth as untreated, 0 = no growth, -100 = all killed)
Common to all, as to settings: 10 µM unless noted

Take `CCCn1cc(/C=N\N=C2\C(=O)Nc3ccc(C)cc32)c2ccccc21`: the growth was 23% in the assay on HCT-15 colon; 17.1% in the assay with HT29 colon; 85.6% with SNB-75 CNS; 63.3% with SNB-19 CNS; 40% in the assay on U251 CNS; 18% in the assay on PC-3 prostate. Moreover, the growth was 49.1% with SK-MEL-5 melanoma; 40.4% in the assay with UACC-62 melanoma; 4.42% (active) in the assay with LOX IMVI melanoma; 59.4% in the assay on SK-MEL-28 melanoma; 35.1% in the assay on SK-MEL-2 melanoma; 50.5% with EKVX NSCLC. In addition, the growth in the assay on SN12C renal is 49.9%; in the assay on UO-31 renal, 60%; in the assay with TK-10 renal, 107%; in the assay with ACHN renal it was 55.7%; in the assay with A498 renal it was 57.2%; in the assay on CCRF-CEM leukemia it was -0.646% (active). For the same compound, the growth is -9.9% (active) with MOLT-4 leukemia and 11.6% with SR leukemia.
For the compound `Cc1ccc2nc3nc4ccc[nH]c4cc3c2c1`, the growth was 60.4% in the assay on HCT-15 colon; 76.8% in the assay on HT29 colon; 72.3% in the assay on SNB-75 CNS; 97.3% in the assay with SNB-19 CNS; 92.5% with U251 CNS; 87.5% in the assay on PC-3 prostate. Further, the growth in the assay with SK-MEL-5 melanoma was 71.7%; in the assay with UACC-62 melanoma, 94.3%; in the assay with LOX IMVI melanoma it was 97.9%; in the assay on SK-MEL-28 melanoma it was 116%; in the assay with SK-MEL-2 melanoma, 113%; with EKVX NSCLC, 56.8%. In addition, the growth in the assay on SN12C renal was 105%; with UO-31 renal it was 65.8%; in the assay on TK-10 renal, 46.9%; in the assay with ACHN renal it was 81.8%; with A498 renal it was 124%; in the assay with CCRF-CEM leukemia it was 98.9%. The growth with MOLT-4 leukemia was 119%; in the assay on SR leukemia, 18.1%.
As to `O=C(CN1N=C(c2ccc(F)cc2)CCC1=O)Nc1nccs1`, the growth in the assay on HCT-15 colon is 99.3%; in the assay on HT29 colon, 87%; in the assay on SNB-75 CNS it was 92.2%; in the assay with SNB-19 CNS it was 91.4%; with U251 CNS, 101%; in the assay on PC-3 prostate it was 88.3%. Moreover, the growth in the assay with SK-MEL-5 melanoma was 98.4%; with UACC-62 melanoma it was 92.5%; in the assay with LOX IMVI melanoma it was 98.9%; with SK-MEL-28 melanoma, 109%; with SK-MEL-2 melanoma it was 101%; in the assay with EKVX NSCLC it was 98.3%. The growth with SN12C renal is 96.9%; with UO-31 renal it was 87.6%; with TK-10 renal, -95.6% (active); in the assay on ACHN renal it was 107%; in the assay on A498 renal, 84.1%; with CCRF-CEM leukemia it was 94%. For the same compound, the figures for the growth in the assay on MOLT-4 leukemia and in the assay on SR leukemia were 97.5% and 92.8%, respectively.
Regarding `O=c1[nH]c2ccccc2cc1-c1nc2ccncc2[nH]1`, the growth in the assay with HCT-15 colon is 85.9%; in the assay with HT29 colon, 84.5%; in the assay with SNB-75 CNS, 58.3%; in the assay on SNB-19 CNS, 82.5%; in the assay with U251 CNS, 83.7%; with PC-3 prostate it was 74%. The growth in the assay on SK-MEL-5 melanoma is 86.7%; in the assay with UACC-62 melanoma, 80.3%; with LOX IMVI melanoma, 82.1%; with SK-MEL-28 melanoma it was 95.7%; with SK-MEL-2 melanoma, 73.9%; with EKVX NSCLC, 81.9%. The growth in the assay with SN12C renal is 94.3%; in the assay with UO-31 renal, 78.4%; in the assay with TK-10 renal it was 73.8%; in the assay on ACHN renal, 72.2%; in the assay with A498 renal, 88.7%; in the assay with CCRF-CEM leukemia, 59.5%. In addition, the growth is 45.8% in the assay with MOLT-4 leukemia and 46.8% in the assay with SR leukemia.
With `CN(C)CCCn1c2c(c3cc(-c4cccc(S(N)(=O)=O)c4)ccc3c1=O)C(=O)c1ccccc1-2`, the growth in the assay with HCT-15 colon was 61.7%; in the assay on HT29 colon, -6.96% (active); with SNB-75 CNS, 59.1%; in the assay with SNB-19 CNS, 64.8%; in the assay on U251 CNS, 47.5%; in the assay on PC-3 prostate it was 67.3%. The growth in the assay with SK-MEL-5 melanoma was 85.3%; in the assay on UACC-62 melanoma it was 77.3%; in the assay on LOX IMVI melanoma, 56.3%; in the assay with SK-MEL-28 melanoma it was 113%; in the assay with SK-MEL-2 melanoma it was 124%; in the assay with EKVX NSCLC, 88.6%. Also, the growth was 78.3% in the assay on SN12C renal; 72.9% in the assay on UO-31 renal; 99.5% in the assay on TK-10 renal; 57.2% in the assay on ACHN renal; 96.4% in the assay on A498 renal; 18.8% in the assay on CCRF-CEM leukemia. In addition, the growth was 8.99% (active) in the assay on MOLT-4 leukemia and -5.99% (active) in the assay on SR leukemia.
Regarding `CNCc1cccc2c1OCCOCCOCCN(CCN1CCOCC1)S(=O)(=O)c1ccc(cc1)-c1cnc(N)c(n1)C(=O)N2`, the growth in the assay with HCT-15 colon was 74.8%; in the assay with HT29 colon, 24.5%; with SNB-75 CNS, 16.7%; in the assay with SNB-19 CNS, 76.3%; in the assay with U251 CNS, 53.8%; in the assay with PC-3 prostate, 50.1%. Besides, the growth with SK-MEL-5 melanoma is 76.6%; in the assay with UACC-62 melanoma it was 73%; with LOX IMVI melanoma it was 28.4%; with SK-MEL-28 melanoma it was 76.3%; in the assay on SK-MEL-2 melanoma it was 60.9%; in the assay with EKVX NSCLC, 74.8%. Further, the growth in the assay with SN12C renal was 68.4%; with UO-31 renal, 55.6%; with TK-10 renal, 43.9%; in the assay on ACHN renal it was 36.7%; in the assay with A498 renal, 44.4%; with CCRF-CEM leukemia, 18%. Also, the growth in the assay with MOLT-4 leukemia is -1.99% (active); with SR leukemia, 7.93% (active).
In the case of `COc1ccc(Cc2nc(C#N)c(N3CCN(c4ccc(F)cc4)CC3)o2)cc1`, the growth in the assay on HCT-15 colon is 76%; in the assay with HT29 colon, 79.8%; in the assay on SNB-75 CNS it was 65.2%; in the assay on SNB-19 CNS, 99.1%; in the assay on U251 CNS, 103%; in the assay on PC-3 prostate it was 85.9%. Moreover, the growth in the assay on SK-MEL-5 melanoma was 100%; in the assay on UACC-62 melanoma, 76.1%; in the assay with LOX IMVI melanoma, 96.1%; in the assay on SK-MEL-28 melanoma, 97.9%; with SK-MEL-2 melanoma, 88.2%; with EKVX NSCLC, 93.2%. The growth with SN12C renal is 105%; in the assay with UO-31 renal, 81.7%; in the assay with TK-10 renal, 75.1%; with ACHN renal it was 103%; with A498 renal, 103%; with CCRF-CEM leukemia it was 83.7%. Besides, the results for the growth in the assay with MOLT-4 leukemia and in the assay on SR leukemia were 87.7% and 88.9%, respectively.
